# NTR1 ag – agonists of human neurotensin receptor NTR1; P30989; NTR1-U2OS beta-arrestin-GFP spot imaging, agonist mode; activation, % at 20 µM; 0.17% of 330,000 active;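 active = activation at or above 40% of the spot to cytoplasm intensity ratio, with at least 20 cells analyzed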;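 also: 0% = DMSO without peptide and 100% = 100 nM NTR1 peptide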
# Target sequence (P30989 whole entry, looked up): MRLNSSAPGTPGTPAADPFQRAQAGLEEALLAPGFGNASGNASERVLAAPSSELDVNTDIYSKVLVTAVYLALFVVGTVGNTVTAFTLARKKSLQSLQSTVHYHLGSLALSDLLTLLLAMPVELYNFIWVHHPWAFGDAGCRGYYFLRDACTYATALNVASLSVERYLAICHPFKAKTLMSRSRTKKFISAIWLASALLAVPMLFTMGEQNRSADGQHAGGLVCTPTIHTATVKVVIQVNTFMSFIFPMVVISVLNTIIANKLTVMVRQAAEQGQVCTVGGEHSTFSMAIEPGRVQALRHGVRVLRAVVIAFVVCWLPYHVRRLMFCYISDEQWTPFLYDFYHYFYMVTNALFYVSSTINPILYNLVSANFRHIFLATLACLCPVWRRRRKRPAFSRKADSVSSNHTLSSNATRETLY
# CRFBP-R2 block – CRF-BP/CRF-R2 complex antagonism; HEK293 CRF-R2/CRF-BP, CRF-induced calcium fluorescence; 0.59% of 350,000 active; inhibition, % at 11.8 µM;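 active = inhibition of the ligand-induced calcium signal above about 50% at the single tested concentration, limit read from the data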
# CRFBP-R2 agonist – CRF-BP/CRF-R2 complex agonism | HEK293 CRF-R2/CRF-BP, calcium dye fluorescence (FLIPR); percent of saturating CRF peptide response | activation, % at 13.2 µM | 0.46% of 350,000 active;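 active = activation of at least 50%, plus an integration ratio under a set limit after plate pattern correction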;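 also: plate controls were neutral control wells without compound for no effect and CRF at EC100 for full effect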
# V-ATPase pH – regulators of yeast V-ATPase proton transport; S. cerevisiae, pHLuorin cytosolic pH fluorescence; response, % at 10 µM; 0.37% of 350,000 active; AID 504577; in the data active = response mostly above about 7.3%, no sharp cut-off; inactive = mostly below about 5.4%; also: actives read high
# * = called active by the depositor; x = not tested or not shown. Hits are enriched below; roughly 1.5% of the tested compounds scored in any of these assays.
SMILES,NTR1 ag,CRFBP-R2 block,CRFBP-R2 agonist,V-ATPase pH
O=[N+]([O-])c1cc(C(F)(F)F)cc([N+](=O)[O-])c1NCCNC(=S)Nc1cccc(F)c1,14,0,-1,1
Cc1cc(N2CCOCC2)nc(-c2ccccc2O)n1,-1,-3,0,60*
Cc1cccc(C)c1NC(=O)Cc1cccs1,0,78*,1,4
CC(C)NC(=O)CCN1C(=O)c2ccccc2Sc2ncccc21,-2,7,-1,0
COc1ccc(CCN2C(=O)CC(Cc3ccc(Br)cc3)C2=O)cc1OC (stereo unspecified),0,4,-6,0
O=C1C=CC(=O)N1c1ccc2c(c1)Cc1cc(F)ccc1-2,x,-4,3,17*
COC(=O)c1cc(=O)cc(C(=O)OC)o1,0,24,0,0
O=C1CC(c2ccccc2)SC(N(c2ccccc2)c2ccccc2)=N1 (stereo unspecified),1,56*,-3,-1
O=S(=O)(NC1CCCCC1N1CCOCC1)c1ccc(Cl)cc1 (stereo unspecified),0,-131,133*,2
Cc1c(N=C2N=C(NC(=O)c3ccc(F)cc3)c3ccccc32)c(=O)n(-c2ccccc2)n1C,6,-54,65*,0
CCCN1Cc2cccc(C(=O)NCc3ccc4c(c3)OCO4)c2C1=O,5,24,-4,2
COc1ccc(-c2cc(-c3ccccc3)nc(SC(C)C(=O)O)c2C#N)cc1 (stereo unspecified),4,34,-5,-3
COc1ccc(Nc2ccccc2)c(C)c1,0,50*,0,-3
O=C(NNC(=S)NC(=O)c1ccc(F)cc1)c1ccncc1,0,18,-2,0
COc1ccccc1/C=C/C=c1\sc2nc(=O)c(Cc3ccccc3)nn2c1=O,-1,6,4,-3
Cc1cc(C(=O)CN2C(=O)NC(C)(c3cc(F)ccc3F)C2=O)c(C)n1C1CC1 (stereo unspecified),2,-12,0,-2
CC1(C)CC(=O)C2=C(C1)OC1=C(C2)C(=O)CC(C)(C)C1,1,26,0,146*
O=S(=O)(Nc1ccc2ccccc2n1)c1ccccc1,0,-5,5,3
OCC(O)C(O)CC1SCCS1 (stereo unspecified),x,4,2,13*
Cc1ccc(S(=O)(=O)c2nnn3c2nc(N2CCOCC2)c2ccccc23)cc1C,0,55*,1,-2
COc1cccc2c1C(=O)c1c(O)c3c(c(O)c1C2=O)C[C@@](O)(C(=O)CO)C[C@@H]3O[C@H]1C[C@H](N)[C@@H](O)[C@H](C)O1,-4,-113,60*,-2
O=C(NCC1CCCO1)C1CCCN1C(=O)NC1CCCCC1 (stereo unspecified),-2,53*,-4,0
CC1CCCCC1NC(=O)CN1CCN(S(=O)(=O)c2ccc(Br)s2)CC1 (stereo unspecified),2,-11,-5,-3
O=C(NCCCn1ccnc1)C1CCCN(S(=O)(=O)c2ccc(F)cc2)C1 (stereo unspecified),-1,-4,-1,-1
COc1ccc2noc3c2c1C(=O)c1ccccc1-3,-2,-115,169*,0
SMILES,NTR1 ag,CRFBP-R2 block,CRFBP-R2 agonist,V-ATPase pH
CCOC(=O)C1=C(C)N=c2s/c(=C/c3cccc([N+](=O)[O-])c3O)c(=O)n2C1c1ccc(OC)cc1OC (stereo unspecified),10,59*,-1,2
O=C(O)c1ccc(CNC(=S)Nc2ccccc2)cc1,1,-5,-1,0
COc1ccc(CN2CCSCC2)cc1C,0,21,69*,1
O=C(Nc1ccc([N+](=O)[O-])cc1Cl)c1cc(Cl)ccc1O,5,87*,61*,5
COc1ccc(NC(=O)c2cc(C(=O)Nc3ccc(OC)cc3OC)cc([N+](=O)[O-])c2)c(OC)c1,0,50*,7,7
COc1ccc(C(=O)N/N=C/c2sc3ccccc3c2O)cc1,x,-73,50*,0
COc1ccc(-c2csc(N(CCCN(C)C)C(=O)c3ccc(OC)c(OC)c3)n2)cc1,x,7,-1,1
COc1ccc(S(=O)(=O)N2CCCC2CNC(=O)C(=O)NCc2ccccn2)cc1 (stereo unspecified),0,-4,2,-1
Cc1cccc(OCC(=O)Nc2nnc(S(=O)(=O)N3CCCCCC3)s2)c1,1,27,1,-1
CCc1noc(C)c1C(=O)N1CCSC1=Nc1cccc(Cl)c1C,2,71*,-3,0
CSc1ccccc1NC(=O)COC(=O)c1c[nH]c(=O)[nH]c1=O,0,-60,112*,-5
Cc1cccc(CN2CCN(C(=O)CN(C)C(C)C(=O)Nc3ccc(C(N)=O)cc3)CC2)c1 (stereo unspecified),1,8,-2,3
Cc1ccc(CNC(=O)CN(c2ccc(C)cc2)S(=O)(=O)c2c(C)nn(C)c2C)cc1,-1,83*,-1,1
CCOC(=O)c1sc(NC(=O)c2cc(-c3ccccc3)nc3ccccc23)c(C#N)c1C,8,35,53*,1
CC1CCCC(NC(=O)CSc2nnc(C(F)(F)F)n2C)C1C (stereo unspecified),0,2,-1,6
COc1ccccc1-c1ccc(SCc2cccc(F)c2)nn1,1,53*,0,0
CCN(Cc1ccccc1)C(=O)c1cc(S(=O)(=O)N2CCOCC2)ccc1N1CCCC1,1,-5,-3,5
COc1ccc(NC(=O)COC(=O)Cn2nnc3ccccc32)cc1,1,3,-1,7
O=S(=O)([N-]c1nc2ccccc2nc1-[n+]1ccccc1)c1ccccc1,1,10,1,-1
O=c1sc2ccccc2n1CCOc1ccccc1,-1,36,-3,3
CCN(CC(=O)Nc1ccc(OC)cc1)C(=O)c1cc(S(=O)(=O)N2CCOCC2)ccc1N1CCCC1,-1,70*,-2,4
Nc1ccc2ccccc2c1C(=O)c1ccccc1,x,-3,-5,-2
Cc1ccc(NC(=O)C(C)N=C2NS(=O)(=O)c3ccccc32)cc1 (stereo unspecified),0,14,2,4
CSc1snnc1-c1ccccc1,0,-15,2,-1
O=c1nc(Nc2ccccc2)sc2ccc([N+](=O)[O-])cc12,-1,12,-4,0
CC1(C)CN(c2ccccc2)C(=O)[C@H]1CC(=O)Nc1ccccc1,x,-7,-1,1
Cc1ccc(C2C(C(=O)c3cccs3)=C(O)C(=O)N2c2nnc(C)s2)cc1 (stereo unspecified),-1,-75,134*,7
CC(=O)c1ccc(C(=O)Nc2sc3c(c2C(N)=O)CCN(Cc2ccccc2)C3)cc1,6,x,x,-2

# Screens deposited in PubChem by several laboratories.
